# In PubChem BioAssay:
# Values joined by “and” are separate entries in the source; they are usually repeats but may differ in a detail not shown here. Equal entries are not always repeated. Records with an inconclusive call do not appear. Active and inactive are the calls of the source. Cut-off read from the data, not from the text of the source, unless noted: active = parasite load remaining mostly below about 12% (no sharp cut-off); inactive = mostly above about 10%.
# Experiments:
# [1] = hESC survival regulators, cell-based (AID 493140; call rule not given here;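 note: cells exposed to compounds for four days before counting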); settings: human embryonic stem cell survival screen; stronger effect = higher value
# [2] = liver-stage malaria parasite growth inhibition, primary screen, cell-based, HepG2, luciferase luminescence, HepG2 viability (AID 624349);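 note: 100% = mean of DMSO negative control wells on the same plate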; settings: P. berghei liver stage in HepG2, luciferase luminescence, concentration not given here; parasite load remaining: stronger effect = lower value; viability: measured here: HepG2 viability without parasites
# [3] = stimulators of nuclear beta-catenin in C2C12, primary screen, imaging, WNT3A-conditioned medium, mouse C2C12, NPC library (AID 1117326; in the data active = nuclear beta-catenin stimulation mostly above about 4.2%, no sharp cut-off; inactive = mostly below about 10%; note: reference of the scale not given here); settings: stronger effect = higher value
# [4] = stimulators of insulin release from INS-1E, primary screen, cell-based, 5 mM glucose, NPC library (AID 1117329;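 active = compound raises insulin release from rat beta cells at 5 mM glucose, no numeric limit stated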; note: reference of the scale not given here); settings: rat INS-1E insulin secretion, at 10 µM, stronger effect = higher value
# [5] = growth inhibition of GSK3B-pretreated HCT116 cells – cell-based, CellTiter-Glo, 0.2 to 20 µM (AID 1117336;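 active = compounds lowering colon cancer cell viability after pretreatment blocking the GSK3B kinase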); settings: HCT116 viability after GSK3B inhibitor, at 20 µM, stronger effect = higher value
# [6] = inhibition of endothelial tube formation, primary screen, imaging, VEGF stimulated, CD31 staining, tube area, NPC library (AID 1117340;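 active = compound that reduces growth-factor-driven endothelial tube area in a mixed cell culture, no cutoff stated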); settings: VEGF-stimulated ADSC/ECFC co-culture, at 10 µM, stronger effect = higher value
# [7] = glucagon-like peptide 1 release enhancers, primary assay, NCI-H716 cell line, NPC library (AID 1117341;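 active = compound raises GLP1 secretion from the human gut endocrine cells, with no numeric limit stated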; note: reference of the scale not given here); settings: NCI-H716 cells, at 10 µM, stronger effect = higher value
# [8] = HCT116 colon cancer cell growth inhibition, primary screen, CellTiter-Glo luminescence, NPC library (AID 1117342;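 active = compounds that lower survival of HCT116 colon cancer cells in the luminescence readout, no numeric limit stated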); settings: at 20 µM (top of the series)
# [9] = CellTiter-Glo luminescent readout of SW480 viability loss, NPC library primary (AID 1117343;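 active = compounds that lower viability of the colon cancer cells in the luminescence readout, with no numeric limit stated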); settings: CellTiter-Glo luminescence; at 20 µM (top of the series) unless noted
# [10] = decreased DLD-1 cellular survival, CellTiter-Glo luminescent readout, NPC compound collection, primary HTS (AID 1117346;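 active = compounds that lower survival of DLD-1 colon cancer cells in the luminescence readout, no cutoff given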); settings: DLD-1 viability, CellTiter-Glo luminescence; at 20 µM (top of the series)
# [11] = sensitizers of A549 cells to miR-34 induction, primary screen, imaging, A549 dox-inducible miR-34, nuclei and caspase counts (AID 1347080;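 active = compounds whose cell count with miR-34 switched on is under 0.7 times the count with it off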); settings: A549 miR-34 inducible, Hoechst nuclei count, 48 h
# [12] = survival rescue of mitochondrial mutant cells in low glucose, primary screen, MELAS cybrids, Rieske KO mouse fibroblasts, CellTiter-Glo (AID 1508586;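 active = mean z-score across replicates of 1.96 or higher in either the MELAS or the Rieske mutant cell line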;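 note: z relative to plate mean and SD of compound and empty wells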)
# [13] = target: ATP-dependent translocase ABCB1 (Homo sapiens) (UniProt P08183); assay: MDR1 (ABCB1) efflux transporter inhibition, cell-based (AID 377; in the data active = fluorescence slope change above about 50%); settings: MDR1-expressing cells, fluorescent substrate accumulation slope; stronger effect = higher value; concentration not given here
# [14] = viability rescue of complex I mutant cybrids, primary screen, cell-based, galactose medium, ATP luminescence (AID 1645843;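 active = z-score of at least 1.8 in each of two replicates, scored against plate mean and spread of sample wells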;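 note: positive z means more ATP and so rescue of galactose-driven cybrid death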); settings: complex I mutant cybrid cells, 72 h, stronger effect = higher value
# [15] = target: NAD(+) hydrolase SARM1 (Homo sapiens) (UniProt Q6SZW1); assay: SARM1 TIR NADase inhibitors, cell lysate, NAD-Glo luminescence (AID 1508614;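 active = compound whose remaining NAD level is above about 45 nM, limit read from the data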;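 note: higher remaining NAD means stronger inhibition of SARM1 NADase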); settings: SAM-TIR HEK293T lysate NADase, at 1 µM, stronger effect = higher value
# [16] = stronger effect = lower value, cell number ratio, induced over uninduced
# [17] = measured here: relative caspase fold change +Dox/-Dox
# [18] = measured here: total cells with miR-34 induction, stronger effect = lower value
# [19] = measured here: total cells without miR-34 induction
# [20] = MELAS cybrid survival, CellTiter-Glo 48 h, stronger effect = higher value
# [21] = Rieske KO mouse fibroblast survival, CellTiter-Glo 72 h
# ATP-dependent translocase ABCB1 (Homo sapiens), sequence (P08183 whole entry, looked up): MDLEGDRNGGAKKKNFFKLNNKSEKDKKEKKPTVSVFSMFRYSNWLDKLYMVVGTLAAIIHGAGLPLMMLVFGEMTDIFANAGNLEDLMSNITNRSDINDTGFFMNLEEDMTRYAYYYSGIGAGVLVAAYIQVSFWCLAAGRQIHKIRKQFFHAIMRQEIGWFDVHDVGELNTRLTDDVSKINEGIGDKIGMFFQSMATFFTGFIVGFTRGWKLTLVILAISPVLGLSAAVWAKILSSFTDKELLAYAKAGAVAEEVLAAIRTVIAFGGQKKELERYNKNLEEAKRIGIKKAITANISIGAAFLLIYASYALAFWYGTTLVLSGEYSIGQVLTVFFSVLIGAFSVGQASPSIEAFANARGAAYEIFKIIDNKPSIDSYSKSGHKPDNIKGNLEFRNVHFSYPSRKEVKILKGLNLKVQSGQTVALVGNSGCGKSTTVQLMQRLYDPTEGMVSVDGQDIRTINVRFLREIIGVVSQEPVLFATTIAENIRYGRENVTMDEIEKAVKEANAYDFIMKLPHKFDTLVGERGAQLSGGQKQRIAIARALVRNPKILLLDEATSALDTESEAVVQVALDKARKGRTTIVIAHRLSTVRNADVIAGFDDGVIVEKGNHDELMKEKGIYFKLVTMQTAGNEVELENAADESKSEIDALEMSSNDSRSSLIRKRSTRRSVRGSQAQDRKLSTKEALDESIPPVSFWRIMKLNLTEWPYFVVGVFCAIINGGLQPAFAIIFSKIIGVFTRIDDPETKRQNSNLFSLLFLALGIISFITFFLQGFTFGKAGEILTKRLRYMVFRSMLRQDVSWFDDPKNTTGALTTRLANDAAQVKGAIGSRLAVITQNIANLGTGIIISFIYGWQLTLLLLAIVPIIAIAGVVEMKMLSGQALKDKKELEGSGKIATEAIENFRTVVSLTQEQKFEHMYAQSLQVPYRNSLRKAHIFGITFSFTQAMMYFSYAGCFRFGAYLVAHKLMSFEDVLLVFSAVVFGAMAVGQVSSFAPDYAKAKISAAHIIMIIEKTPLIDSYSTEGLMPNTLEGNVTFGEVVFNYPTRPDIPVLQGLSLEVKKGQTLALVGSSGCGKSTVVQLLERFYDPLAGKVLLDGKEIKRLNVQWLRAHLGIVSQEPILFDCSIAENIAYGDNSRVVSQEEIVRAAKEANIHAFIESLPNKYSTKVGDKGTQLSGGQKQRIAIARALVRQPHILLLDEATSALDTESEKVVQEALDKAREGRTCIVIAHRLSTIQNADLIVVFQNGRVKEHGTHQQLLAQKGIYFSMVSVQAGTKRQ
# NAD(+) hydrolase SARM1 (Homo sapiens), sequence (Q6SZW1 whole entry, looked up): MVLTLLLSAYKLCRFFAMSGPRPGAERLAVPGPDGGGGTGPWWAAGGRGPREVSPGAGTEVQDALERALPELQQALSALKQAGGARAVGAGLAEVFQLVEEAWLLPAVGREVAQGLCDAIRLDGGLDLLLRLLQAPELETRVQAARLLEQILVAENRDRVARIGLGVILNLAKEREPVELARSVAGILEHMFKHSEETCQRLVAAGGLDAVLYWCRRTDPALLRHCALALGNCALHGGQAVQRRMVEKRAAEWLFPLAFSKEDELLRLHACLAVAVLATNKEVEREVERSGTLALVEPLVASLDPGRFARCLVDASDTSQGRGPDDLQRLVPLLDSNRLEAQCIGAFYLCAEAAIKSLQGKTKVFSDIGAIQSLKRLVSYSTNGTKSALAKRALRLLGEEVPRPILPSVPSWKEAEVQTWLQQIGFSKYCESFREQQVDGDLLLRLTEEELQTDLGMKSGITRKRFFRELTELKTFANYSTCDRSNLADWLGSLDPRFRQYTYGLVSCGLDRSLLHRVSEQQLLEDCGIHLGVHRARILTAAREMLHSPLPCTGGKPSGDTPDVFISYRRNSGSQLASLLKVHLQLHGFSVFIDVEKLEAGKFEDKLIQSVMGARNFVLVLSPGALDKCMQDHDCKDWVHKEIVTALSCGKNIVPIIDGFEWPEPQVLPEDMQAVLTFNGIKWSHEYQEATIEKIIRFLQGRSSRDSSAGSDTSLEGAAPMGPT
compound,measurement,setting,value
CCCCc1cc2ccccc2c(OCCN(C)C)n1,survival,[1],4.17 (inactive)
same,parasite load remaining,[2],105% (inactive) and 71.5% (inactive)
same,viability,[2],105% and 79.9%
same,nuclear beta-catenin stimulation,[3]; at 10 µM,0.2% (inactive)
same,nuclear beta-catenin stimulation,"[3]; stimulation, at 2 µM",-0.1%
same,insulin secretion stimulation,[4],4.6% (inactive)
same,viability decrease,[5],-84.3% (inactive)
same,tube area decrease,[6],15.9% (inactive)
same,GLP1 secretion stimulation,[7],3.1% (inactive)
same,inhibition of viability,[8],22.3% (inactive)
same,viability decrease (inhibition),[9],72.1% (active)
same,viability decrease (inhibition),[10],-3.7% (inactive)
same,fold change,[11]; [16],0.931 (inactive)
same,fold change,[11]; [17],1.26
same,cell count,[11]; [18],6620
same,cell count,[11]; [19],7110
same,z-score,[12]; [20],0.0733 (inactive)
same,z-score,[12]; [21],0.0128
C[N+]1(C)CCC(=C(c2ccccc2)c2ccccc2)CC1,survival,[1],14.4 (inactive)
same,parasite load remaining,[2],49.5% (inactive) and 80.3% (inactive)
same,viability,[2],48.7% and 94.9%
same,nuclear beta-catenin stimulation,[3]; at 10 µM,1.1% (inactive)
same,nuclear beta-catenin stimulation,"[3]; stimulation, at 2 µM",-1.3%
same,insulin secretion stimulation,[4],3.5% (inactive)
same,viability decrease,[5],-7.5% (inactive)
same,tube area decrease,[6],23.2% (inactive)
same,GLP1 secretion stimulation,[7],0% (inactive)
same,inhibition of viability,[8],7.97% (inactive)
same,viability decrease (inhibition),[9],40.8% (inactive)
same,viability decrease (inhibition),[10],-3.1% (inactive)
same,fold change,[11]; [16],0.907 (inactive) and 1.1 (inactive)
same,fold change,[11]; [17],0.619 and 0.415
same,cell count,[11]; [18],8340 and 8800
same,cell count,[11]; [19],9190 and 7990
same,z-score,[12]; [20],-0.294 (inactive) and -0.951 (inactive)
same,z-score,[12]; [21],-0.199 and -0.0737
CCc1cccc(CC)c1NC(=O)CN(CC(=O)O)CC(=O)O,fluorescence slope change,[13],-10% (inactive)
same,survival,[1],10.9 (inactive)
same,parasite load remaining,[2],77.8% (inactive) and 89.7% (inactive)
same,viability,[2],111% and 80.2%
same,nuclear beta-catenin stimulation,[3]; at 10 µM,-0.2% (inactive)
same,nuclear beta-catenin stimulation,"[3]; stimulation, at 2 µM",0.2%
same,insulin secretion stimulation,[4],-1.7% (inactive)
same,viability decrease,[5],-8.7% (inactive)
same,tube area decrease,[6],7.4% (inactive)
same,GLP1 secretion stimulation,[7],-0.1% (inactive)
same,inhibition of viability,[8],12% (inactive)
same,viability decrease (inhibition),[9],39.7% (inactive)
same,viability decrease (inhibition),[10],1.77% (inactive)
same,fold change,[11]; [16],0.877 (inactive)
same,fold change,[11]; [17],1.63
same,cell count,[11]; [18],9160
same,cell count,[11]; [19],10400
same,z-score,[12]; [20],0.304 (inactive)
same,z-score,[12]; [21],0.0436
CC1(C)CC1C(=O)NC(=CCCCCSCC(N)C(=O)O)C(=O)O (stereo not given),nuclear beta-catenin stimulation,[3]; at 10 µM,-2.2% (inactive)
same,nuclear beta-catenin stimulation,"[3]; stimulation, at 2 µM",-0.6%
same,insulin secretion stimulation,[4],2.2% (inactive)
same,viability decrease,[5],15.4% (inactive)
same,tube area decrease,[6],26.1% (inactive)
same,GLP1 secretion stimulation,[7],-4.3% (inactive)
same,inhibition of viability,[8],37.8% (inactive)
same,viability decrease (inhibition),[9],28.9% (inactive)
same,viability decrease (inhibition),[10],-4% (inactive)
same,fold change,[11]; [16],0.936 (inactive)
same,fold change,[11]; [17],1.99
same,cell count,[11]; [18],9810
same,cell count,[11]; [19],10500
same,z-score,[14],0.555 (inactive)
NCCC(O)(P(=O)(O)O)P(=O)(O)O,parasite load remaining,[2],25.4% (inactive)
same,viability,[2],75%
same,nuclear beta-catenin stimulation,[3]; at 10 µM,1.8% (inactive)
same,nuclear beta-catenin stimulation,"[3]; stimulation, at 2 µM",-0.1%
same,insulin secretion stimulation,[4],-3.4% (inactive)
same,viability decrease,[5],-16% (inactive)
same,tube area decrease,[6],8.2% (inactive)
same,GLP1 secretion stimulation,[7],1.4% (inactive)
same,inhibition of viability,[8],-1.9% (inactive)
same,viability decrease (inhibition),[9],16.6% (inactive)
same,viability decrease (inhibition),[10],-6.8% (inactive)
same,fold change,[11]; [16],0.878 (inactive)
same,fold change,[11]; [17],1.25
same,cell count,[11]; [18],9450
same,cell count,[11]; [19],10800
same,z-score,[12]; [20],0.361 (inactive)
same,z-score,[12]; [21],-0.434
same,z-score,[14],0.62 (inactive)
COc1ccc(-c2cc(=S)ss2)cc1,parasite load remaining,[2],61.1% (inactive)
same,viability,[2],107%
same,nuclear beta-catenin stimulation,[3]; at 10 µM,-1.5% (inactive)
same,nuclear beta-catenin stimulation,"[3]; stimulation, at 2 µM",-0.3%
same,insulin secretion stimulation,[4],3.1% (inactive)
same,viability decrease,[5],11.9% (inactive)
same,tube area decrease,[6],-0.7% (inactive)
same,GLP1 secretion stimulation,[7],-6.2% (inactive)
same,inhibition of viability,[8],27.2% (inactive)
same,viability decrease (inhibition),[9],22.2% (inactive)
same,viability decrease (inhibition),[10],11% (inactive)
same,fold change,[11]; [16],0.899 (inactive)
same,fold change,[11]; [17],1.14
same,cell count,[11]; [18],8880
same,cell count,[11]; [19],9880
same,z-score,[12]; [20],0.776 (inactive) and 0.734 (inactive)
same,z-score,[12]; [21],0.201 and 0.472
same,z-score,[14],0.675 (inactive)
CCC(=O)c1ccc(O)cc1,nuclear beta-catenin stimulation,[3]; at 10 µM,2.6% (inactive)
same,nuclear beta-catenin stimulation,"[3]; stimulation, at 2 µM",-0.5%
same,insulin secretion stimulation,[4],0.1% (inactive)
same,viability decrease,[5],8.05% (inactive)
same,tube area decrease,[6],5.9% (inactive)
same,GLP1 secretion stimulation,[7],-2.3% (inactive)
same,inhibition of viability,[8],16.7% (inactive)
same,viability decrease (inhibition),[9],60.1% (active)
same,viability decrease (inhibition),[10],25.2% (inactive)
same,fold change,[11]; [16],0.903 (inactive)
same,fold change,[11]; [17],0.966
same,cell count,[11]; [18],7980
same,cell count,[11]; [19],8840
same,remaining NAD,[15],10 nM (inactive)
CN1CCCN(C(c2ccccc2)c2ccc(Cl)cc2)CC1 (stereo not given),fluorescence slope change,[13],122% (active)
same,survival,[1],4.08 (inactive)
same,parasite load remaining,[2],48.8% (inactive) and 98.3% (inactive)
same,viability,[2],42.5% and 88%
same,nuclear beta-catenin stimulation,[3]; at 10 µM,3.7% (inactive)
same,nuclear beta-catenin stimulation,"[3]; stimulation, at 2 µM",1.3%
same,insulin secretion stimulation,[4],2.9% (active)
same,viability decrease,[5],96% (active)
same,tube area decrease,[6],38.7% (inactive)
same,GLP1 secretion stimulation,[7],13.9% (inactive)
same,inhibition of viability,[8],96.5% (active)
same,viability decrease (inhibition),[9],122% (active)
same,viability decrease (inhibition),[10],71% (active)
same,fold change,[11]; [16],0.886 (inactive)
same,fold change,[11]; [17],1.48
same,cell count,[11]; [18],7610
same,cell count,[11]; [19],8580
same,z-score,[12]; [20],-0.68 (inactive)
same,z-score,[12]; [21],0.377
OCc1ccccn1,nuclear beta-catenin stimulation,[3]; at 10 µM,-1% (inactive)
same,nuclear beta-catenin stimulation,"[3]; stimulation, at 2 µM",0.3%
same,insulin secretion stimulation,[4],0% (inactive)
same,viability decrease,[5],4.8% (inactive)
same,tube area decrease,[6],-15.2% (inactive)
same,GLP1 secretion stimulation,[7],-2.9% (inactive)
same,inhibition of viability,[8],-23.7% (inactive)
same,viability decrease (inhibition),[9],30.6% (active)
same,viability decrease (inhibition),[10],-10.2% (inactive)
same,fold change,[11]; [16],0.898 (inactive)
same,fold change,[11]; [17],0.701
same,cell count,[11]; [18],8220
same,cell count,[11]; [19],9160
same,remaining NAD,[15],10 nM (inactive)
CC(C(=O)O)c1ccc(C(=O)c2ccccc2)s1 (stereo not given),survival,[1],11.3 (inactive)
same,parasite load remaining,[2],86.4% (inactive) and 106% (inactive)
same,viability,[2],112% and 75.4%
same,nuclear beta-catenin stimulation,[3]; at 10 µM,0.5% (inactive)
same,nuclear beta-catenin stimulation,"[3]; stimulation, at 2 µM",0.1%
same,insulin secretion stimulation,[4],-2% (inactive)
same,viability decrease,[5],4.35% (inactive)
same,tube area decrease,[6],4% (inactive)
same,GLP1 secretion stimulation,[7],-4.7% (inactive)
same,inhibition of viability,[8],7.4% (inactive)
same,viability decrease (inhibition),[9],37.4% (inactive)
same,viability decrease (inhibition),[10],10.6% (inactive)
same,fold change,[11]; [16],0.849 (inactive)
same,fold change,[11]; [17],1.29
same,cell count,[11]; [18],9200
same,cell count,[11]; [19],10800
same,z-score,[12]; [20],-0.736 (inactive)
same,z-score,[12]; [21],-0.23
